Screening results (PubChem)
NOD2 RIPK2 PPI = NOD2-RIPK2 protein interaction inhibition; inhibition, % at 4.98 µM; 360,000 compounds, 0.38% hits; O43353; CHO BLA complementation NOD2-RIPK2, CCF4 ratio; in the data active = inhibition above about 21%;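 also: 0% = vehicle only and 100% = reference blocker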
TLR4-MyD88 BLA = blocks binding of human TLR4 to MyD88; HeLa CL3-4 TLR4/MyD88 BLA complementation, FRET ratio; inhibition, % at 8.4 µM; 200,000 compounds, 0.18% hits; AID 861; O00206+Q99836; in the data active = inhibition above about 25%;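 also: 0% = vehicle and 100% = reference inhibitor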
ABHD5 PLIN5 PPI = blocks binding of human ABHD5 to perilipin-5 | Q00G26+Q8WTS1 | Split G. princeps luciferase complementation, luminescence, 4 h | inhibition, % at 4 µM | 360,000 compounds, 0.78% hits;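 active = inhibition above the mean inhibition across every tested compound plus 3 SD, cut at about 22% in these data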;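 also: 0% = DMSO only wells and the 100% control is not disclosed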
TLR9-MyD88 inh = inhibitors of human TLR9-MyD88 binding. Q9NR96+Q99836. CHO BLA complementation TLR9-MyD88, CCF4 FRET ratio. inhibition, % at 4.98 µM. 340,000 compounds, 0.21% hits. AID 504734;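 active = inhibition above the mean over all tested compounds plus 3 SD, cut at about 21% in these data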;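 also: 0% = DMSO only wells and 100% = clavulanate BLA inhibitor control wells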
Granule exo inh = lytic granule exocytosis inhibition; TALL-104 LAMP-1 surface exposure, flow cytometry; cells stimulated with thapsigargin and PMA; inhibition, % at 10 µM; 360,000 compounds, 0.66% hits; AID 651702;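 active = inhibition above about 55%, limit read from the data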
Beta2AR agonist = agonists of human beta-2 adrenergic receptor inducing internalization. P07550. Am2.2-beta2AR cells, FAP receptor internalization, flow cytometry. response, % (concentration not given with the values). 340,000 compounds, 0.43% hits;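 active = response above a set limit, near 3 SD of response in nonfluorescent compounds, cut at about 42% in these data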
ABHD5-PLIN5 conf = confirmation of human ABHD5-PLIN5 interaction inhibitors; shares compounds with ABHD5 PLIN5 PPI; biochemical ABHD5-PLIN5 interaction, luminescence; inhibition, % at 4 µM; 2,200 compounds, 67% hits; AID 651612; in the data active = inhibition above about 23%;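 also: 0% = DMSO vehicle wells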
HNF4 split-luc = HNF4 split-luciferase signal hit, counter-screen; shares compounds with ABHD5 PLIN5 PPI; HNF4 dimerization, luminescence, biochemical; inhibition, % at 4 µM; 2,200 compounds, 77% hits; AID 651674;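 active = mean inhibition across replicate wells exceeding the computed hit threshold, cut at about 13% in these data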;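 also: light from luciferase halves that rejoin when HNF4 fusion proteins dimerize; 0% = DMSO only wells and the 100% control is not given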
Target sequence (P41235 whole entry, looked up, the tested form may be a part): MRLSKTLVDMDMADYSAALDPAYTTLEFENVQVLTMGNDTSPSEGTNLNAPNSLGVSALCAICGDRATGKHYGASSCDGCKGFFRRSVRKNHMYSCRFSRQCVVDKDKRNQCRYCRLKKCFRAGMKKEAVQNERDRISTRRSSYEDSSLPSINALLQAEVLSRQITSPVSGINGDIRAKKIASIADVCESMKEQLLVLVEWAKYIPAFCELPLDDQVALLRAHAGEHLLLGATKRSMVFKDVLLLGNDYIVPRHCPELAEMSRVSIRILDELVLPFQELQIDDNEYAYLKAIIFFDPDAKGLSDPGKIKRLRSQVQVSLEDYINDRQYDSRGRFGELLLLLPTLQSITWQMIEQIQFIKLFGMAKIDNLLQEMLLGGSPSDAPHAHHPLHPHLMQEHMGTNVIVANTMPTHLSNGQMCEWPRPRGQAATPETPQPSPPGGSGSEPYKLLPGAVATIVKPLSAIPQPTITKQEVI
Numbers without * were called inactive. Sampled rows, rich in hits. Any-hit rate of the full collection: about 2%.

How did COc1ccc(/C=C/C(=O)c2cc(F)ccc2OC(=O)c2ccc(OC)c(OC)c2)cc1OC do in these assays?
NOD2 RIPK2 PPI: 3; TLR4-MyD88 BLA: -7; ABHD5 PLIN5 PPI: 46*; TLR9-MyD88 inh: -7; Granule exo inh: -1; Beta2AR agonist: 12; ABHD5-PLIN5 conf: 77*; HNF4 split-luc: 52*

Results for CCOC(=O)C1CCCCN1C(=O)/C(=C/c1ccc(OC)cc1)c1ccc(OC)c(OC)c1 (configuration not stated) ?
NOD2 RIPK2 PPI: -4; ABHD5 PLIN5 PPI: 24*; TLR9-MyD88 inh: -3; Granule exo inh: 3; Beta2AR agonist: 1; ABHD5-PLIN5 conf: -4; HNF4 split-luc: 0

Results for CCN(CC)CCNC(=O)CSc1c2c(nc3cc(Cl)ccc13)CCCC2 ?
NOD2 RIPK2 PPI: -5; TLR4-MyD88 BLA: 5; ABHD5 PLIN5 PPI: 33*; TLR9-MyD88 inh: -20; Granule exo inh: 15; Beta2AR agonist: 8; ABHD5-PLIN5 conf: 46*; HNF4 split-luc: 41*

Results for COc1ccc(CCNc2cc(C)nc3c(-c4ccccc4)cnn23)cc1OC ?
NOD2 RIPK2 PPI: -8; TLR4-MyD88 BLA: -10; ABHD5 PLIN5 PPI: 2; TLR9-MyD88 inh: -12; Granule exo inh: -1; Beta2AR agonist: 0

What do the screens show for `Fc1ccccc1C1CC(c2ccco2)=Nc2ccccc2S1` (configuration not stated)?
NOD2 RIPK2 PPI: 4; ABHD5 PLIN5 PPI: 43*; TLR9-MyD88 inh: -4; Granule exo inh: 29; Beta2AR agonist: -6; ABHD5-PLIN5 conf: 2; HNF4 split-luc: 91*

How did O=C(NCc1ccncc1)[C@@H]1CCCN1C(=O)[C@H]1CCCN1C(=O)c1cccc2ccccc12 do in these assays?
NOD2 RIPK2 PPI: -9; ABHD5 PLIN5 PPI: 1; Granule exo inh: -3

Results for Cc1ccc(/C=C/C(=O)N2CCc3ccccc32)o1 ?
NOD2 RIPK2 PPI: 1; TLR4-MyD88 BLA: -12; ABHD5 PLIN5 PPI: 24*; TLR9-MyD88 inh: -2; Granule exo inh: 38; Beta2AR agonist: -1; ABHD5-PLIN5 conf: 16; HNF4 split-luc: 50*

Results for O=C(COc1ccccc1/C=C1\SC(=O)NC1=O)Nc1ccccc1 ?
NOD2 RIPK2 PPI: -5; TLR4-MyD88 BLA: 14; ABHD5 PLIN5 PPI: 1; TLR9-MyD88 inh: -1; Granule exo inh: -4; Beta2AR agonist: 4

How did O=C(/C=C/c1ccccc1)CC(O)(c1ccccc1)C(F)(F)F (configuration not stated) do in these assays?
NOD2 RIPK2 PPI: 15; TLR4-MyD88 BLA: 8; ABHD5 PLIN5 PPI: 81*; TLR9-MyD88 inh: -9; Granule exo inh: -1; Beta2AR agonist: 39; ABHD5-PLIN5 conf: 99*; HNF4 split-luc: 89*

Results for CCCN(C(=O)c1cc(S(=O)(=O)N2CCN(CC)CC2)ccc1Cl)C1CCS(=O)(=O)C1 (configuration not stated) ?
NOD2 RIPK2 PPI: 5; ABHD5 PLIN5 PPI: 26*; TLR9-MyD88 inh: 4; Granule exo inh: 7; Beta2AR agonist: 9; ABHD5-PLIN5 conf: 4; HNF4 split-luc: 3

How did O=C(O)C(Cc1ccccc1)N1C(=O)CCC1=O (configuration not stated) do in these assays?
NOD2 RIPK2 PPI: 3; TLR4-MyD88 BLA: -11; ABHD5 PLIN5 PPI: -4; TLR9-MyD88 inh: 0; Granule exo inh: 2; Beta2AR agonist: 0

How did O=C(CSc1nnc2ccccn12)NNC(=O)c1ccccc1F do in these assays?
NOD2 RIPK2 PPI: -9; ABHD5 PLIN5 PPI: 19; TLR9-MyD88 inh: 2; Granule exo inh: -4; Beta2AR agonist: 5

Results for O=C(c1ccc(F)cc1)C(CN1CCOCC1)c1ccccc1 (configuration not stated) ?
NOD2 RIPK2 PPI: 7; TLR4-MyD88 BLA: 17; ABHD5 PLIN5 PPI: 38*; TLR9-MyD88 inh: 10; Granule exo inh: 9; Beta2AR agonist: 12; ABHD5-PLIN5 conf: 29*; HNF4 split-luc: 99*

Results for O=C1c2ccc([N+](=O)[O-])cc2C(=O)N1c1ccc(Cl)cn1 ?
NOD2 RIPK2 PPI: -7; TLR4-MyD88 BLA: 10; ABHD5 PLIN5 PPI: 4; TLR9-MyD88 inh: -22; Granule exo inh: -2; Beta2AR agonist: -6

How did Cc1ccc(C)c(OCCC(=O)N2CCN(S(=O)(=O)c3cc(C)ccc3C)CC2)c1 do in these assays?
NOD2 RIPK2 PPI: -9; ABHD5 PLIN5 PPI: -2; TLR9-MyD88 inh: -11; Granule exo inh: 2; Beta2AR agonist: -6
